Measured values taken from PubChem BioAssay (NCI).
The panel holds about 79,000 compounds, 15% with a hit somewhere; the sample as a whole holds those more often. A number with no mark means an inactive call. Activity calls are given as the source filed them. No stated cut-off is given here; in the data, active means growth inhibition above about 70%; inactive means the rest.

Assay: NCI Yeast Anticancer Drug Screen. Data for the mlh1 strain (AID 171);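 further: 0% = growth of vehicle-treated control cultures of the same strain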
Details: S. cerevisiae mlh1 strain growth inhibition, active compounds read high
Method: Growth inhibition of yeast strains with defined genetic alterations is measured as a screen for potential anti-cancer activity. Selected strains with alterations in DNA damage repair or cell cycle control were exposed to compounds and growth inhibition was measured relative to vehicle treated controls. The strain used in this assay is mlh1

COC(=O)C1=C(C(=O)OC)C2(C)C=CC1O2 (stereo not given)
growth inhibition (at 1.2 µM): -14% | growth inhibition (at 3.7 µM): -10% | growth inhibition (at 11.0 µM): -7% | growth inhibition (at 33.0 µM): 52% | growth inhibition (at 100.0 µM): 90% (active)

Cc1ccc(CSC(N)=Nc2ccccc2)cc1C
growth inhibition (at 1.2 µM): -7% | growth inhibition (at 3.7 µM): -12% | growth inhibition (at 11.0 µM): -6% | growth inhibition (at 33.0 µM): 4% | growth inhibition (at 100.0 µM): 66%

Clc1cccc(C(Nc2nncs2)Nc2nncs2)c1Cl
growth inhibition (at 1.2 µM): -1% | growth inhibition (at 3.7 µM): 0% | growth inhibition (at 11.0 µM): 3% | growth inhibition (at 33.0 µM): 16% | growth inhibition (at 100.0 µM): 49%

CC(C)NC(=O)OCc1c(COC(=O)NC(C)C)c(-c2ccc(Cl)c(Cl)c2)n2c1CCC2
growth inhibition (at 1.2 µM): -44% | growth inhibition (at 3.7 µM): -71% | growth inhibition (at 11.0 µM): -69% | growth inhibition (at 33.0 µM): -40% | growth inhibition (at 100.0 µM): 76% (active)

c1ccc(-c2ccnc3c2ccc2c(-c4ccccc4)ccnc23)cc1
growth inhibition (at 1.2 µM): -7% | growth inhibition (at 3.7 µM): -8% | growth inhibition (at 11.0 µM): 46% | growth inhibition (at 33.0 µM): 98% (active) | growth inhibition (at 100.0 µM): 98% (active)

N#CSc1ccc(S(N)(=O)=O)cc1
growth inhibition (at 1.2 µM): -65% | growth inhibition (at 3.7 µM): -44% | growth inhibition (at 11.0 µM): -33% | growth inhibition (at 33.0 µM): 8% | growth inhibition (at 100.0 µM): 64%

COc1cc2ccc(/C=C\[N+](=O)[O-])cc2cc1OC
growth inhibition (at 1.2 µM): -36% | growth inhibition (at 3.7 µM): -36% | growth inhibition (at 11.0 µM): 19% | growth inhibition (at 33.0 µM): 98% (active) | growth inhibition (at 100.0 µM): 97% (active)

N/C(=N\OC(=O)NC(Cl)=C(Cl)Cl)c1cc(C(F)(F)F)cc(C(F)(F)F)c1
growth inhibition (at 1.2 µM): -27% | growth inhibition (at 3.7 µM): -11% | growth inhibition (at 11.0 µM): -14% | growth inhibition (at 33.0 µM): 57% | growth inhibition (at 100.0 µM): 97% (active)
